What follows are sequences tested on PPARg:RXRa DBDmut IVT, anti-RXR (DBD mutation: RXRa K156A/R161A, NR concentration 270 nM, RXRa partner concentration 90 nM) (assay: PBM binding z-score (relative to random genomic background probes); higher = stronger binding; sequences stand for … in GC…GCGATTGACAGCGTAGAATGAAGG).
In short: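 Scanned fluorescence from custom Agilent 4×180K protein-binding microarrays was regression-normalized. Binding z-scores use random background probes as reference. Ligand-free nuclear receptor dimers were incubated on the arrays for 1 h and detected with antibodies against each partner (one per run).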

In order of rising PBM binding z-score:
1. ATCGAAAGCTCGAAGGTGAGTATACCCACCCGAA  -0.94
2. GTACCAAGCTGAATAGGTCGTTGATGAGTAGGCG  -0.646
3. AGAATGAGGTTGTTAAGATCAGGGAATTGCGGTC  0.255
4. CTCGAAAGGTCGGTTAAGGTGAGTATACGGATAA  0.549
5. CCTTACGTGTCAAGGTTATAGCACGGGTGGTACG  0.564
6. TCTTGTAGCTCAAGCAGGTTAAGAAAGCCTGAGT  0.652
7. GCAGACAGGTGAAACGAAGGTAACTCAGGGTGGC  0.963
8. CATACAGGGTCAGCAAGGCCAGAGTAGGGACGGC  1.19
9. TCTTGTAGTTCAAGCAGGTTAAGAAAGCCTGAGT  1.37
10. TCATATCGGTAAAGGTGAAAGTCGAACGATATGA  1.56
11. TCGAGTGGGTTAGTCGGGGCATTCAGCCAACATA  1.67
12. TCTTGTGGATCAAAGGTTAAGAAAGCCGAAGCCT  1.84
13. CGTAGTTGGTCAAGGTCACACACGCTATAGGTAC  1.92
14. TATACAGGGTCAAAGGCCCGAGTACGAATGTCGA  1.95
15. CGTCCAAGGTGAGCAGGTCAGTGAAAGCGACGTG  1.99
16. TCTGCAAGGTCAACGATGGTCAGCTAATCTGCTA  3.02
17. CCTTACGGGTCACTGACAGGCTATAGCATTTGGA  3.84
18. TCATATAGGTAAACGTGAAAGTCGAACGATATGA  3.9
19. CCTGCTAGGTCAATGGTGAGCTAAAGCAGCTCGC  4.2
20. CCTGGTAGGTCAATGGTCAGCTAAAGCAGCTCGC  4.64
21. CCTACTGGGCCAAAGGTCACTGATTCCAATGCTC  5.75
22. CAAACTAGGTCAAGAGGTCAAAGTCCGCTTCCCG  8.49
